From the supplement of paper PMC3334620
Whole data set: some 33,000 sequences, median “E-score (-0.5 to 0.5)” near -0.012, cut for the highest 2% near 0.29. For the sample, the highest values were picked, then their nearest neighbours and some sequences at random.

These sequences were tested against T1, Ybr033w (UniProt P38073) (assay: PBM E-score (8-mer binding enrichment) (E-score (-0.5 to 0.5)); higher = stronger / more preferred TF binding). Details: protein concentration: 200 nM; construct: GST-full length.
T1 sequence: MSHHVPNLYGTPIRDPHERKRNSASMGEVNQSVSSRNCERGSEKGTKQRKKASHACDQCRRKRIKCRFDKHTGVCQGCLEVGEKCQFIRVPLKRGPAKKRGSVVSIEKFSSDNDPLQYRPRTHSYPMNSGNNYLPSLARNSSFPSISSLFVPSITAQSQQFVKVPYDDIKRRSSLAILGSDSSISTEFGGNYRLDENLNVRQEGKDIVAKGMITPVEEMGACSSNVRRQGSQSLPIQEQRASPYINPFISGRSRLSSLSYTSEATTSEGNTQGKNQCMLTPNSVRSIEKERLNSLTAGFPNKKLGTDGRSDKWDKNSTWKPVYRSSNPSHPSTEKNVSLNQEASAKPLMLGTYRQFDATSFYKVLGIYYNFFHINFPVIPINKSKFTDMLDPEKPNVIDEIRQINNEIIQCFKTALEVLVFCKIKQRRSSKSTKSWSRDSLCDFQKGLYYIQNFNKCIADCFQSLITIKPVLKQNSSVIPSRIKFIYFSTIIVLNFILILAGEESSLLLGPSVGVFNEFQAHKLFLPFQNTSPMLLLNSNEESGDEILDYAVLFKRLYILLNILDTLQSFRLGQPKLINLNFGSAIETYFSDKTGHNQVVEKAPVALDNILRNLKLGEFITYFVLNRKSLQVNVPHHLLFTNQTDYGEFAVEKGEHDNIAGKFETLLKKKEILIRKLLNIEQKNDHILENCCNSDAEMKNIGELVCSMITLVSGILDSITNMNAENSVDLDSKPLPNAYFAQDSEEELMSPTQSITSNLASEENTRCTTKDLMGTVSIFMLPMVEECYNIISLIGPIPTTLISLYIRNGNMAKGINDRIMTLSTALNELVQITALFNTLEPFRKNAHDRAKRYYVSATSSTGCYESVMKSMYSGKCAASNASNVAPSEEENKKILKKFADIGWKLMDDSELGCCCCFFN
Protocol: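 Universal 'all 10-mer' protein binding microarrays (Agilent AMADID 015681) probed with GST-tagged S. cerevisiae TFs (full-length or DBD) made by in vitro transcription/translation (PURExpress), about 100-200 nM. Bound TF was detected with fluorescent anti-GST. Each ungapped 8-mer (which stands for itself and its reverse complement) is scored by the PBM enrichment score (E-score), a modified Wilcoxon-Mann-Whitney statistic from -0.5 to +0.5, computed with the Universal PBM Analysis Suite. Scale: above 0.35 generally sequence-specific binding.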

Row | Sequence | PBM E-score
1 | CAACTATG | 0.102
2 | ATGTGGAA | 0.235
3 | AACAAGTG | 0.127
4 | GTAGGACA | 0.012
5 | CGACTGCA | -0.126
6 | ACTAACCC | 0.0277
7 | AAAAACAA | 0.321
8 | CTACATAA | 0.0125
9 | CCAAAAAC | 0.132
10 | ACTAACCA | 0.11
11 | AAATATGG | 0.12
12 | AACAATAA | 0.258
13 | AAAATCTA | 0.289
14 | AACCCTAG | -0.0236
15 | AGCTCTGA | -0.0863
16 | CAATTTTA | 0.217
17 | ACAATGCC | -0.0228
18 | GAATCACC | 0.136
19 | ACAGAAAT | 0.137
20 | TGGTCGAA | -0.209
21 | GAGCTGTA | -0.11
22 | ACCGGCCA | -0.314
23 | TATATTAA | 0.324
24 | CATTAACA | 0.139
25 | AAAAATAG | 0.296

Row | Sequence | PBM E-score
26 | ACTATCCG | 0.16
27 | CAAATATG | 0.0991
28 | TGGAATAA | 0.417
29 | CATGGAAG | 0.204
30 | AATCGGGG | -0.125
31 | TCCAACGA | -0.0709
32 | ATCTCATG | 0.0775
33 | AATGATAT | 0.298
34 | ACGGAACT | 0.0148
35 | CCCTTTGC | -0.134
36 | AAGTTAAC | 0.224
37 | CCGGAAAA | 0.44
38 | TCCATACA | 0.0807
39 | CGATTAAC | 0.103
40 | CCGACACG | -0.213
41 | ACTGGCCC | 0.0468
42 | ATGAAGAG | 0.0478
43 | GGCTAGGA | -0.106
44 | GGAGCGCC | -0.27
45 | ATCTTGCA | 0.294
46 | AAGTTTAT | 0.333
47 | TGTAATAA | 0.297
48 | CTAGTAAA | 0.242
49 | ATCTTCAG | 0.185
50 | ACCAGCAT | 0.0255

Row | Sequence | PBM E-score
51 | ACCAAAAC | 0.0839
52 | ATAAAGTG | 0.244
53 | AAATTTGT | 0.303
54 | TGTATACA | 0.341
55 | AAAAAAAC | 0.24
56 | AATTGCCT | 0.0818
57 | CTGGAAAA | 0.377
58 | ACAATTAT | 0.328
59 | AGTTCTAC | 0.0539
60 | CAGGGTGG | -0.234
61 | GATAAAAA | 0.278
62 | AGTTGTTG | 0.123
63 | AAAATACC | 0.315
64 | GACATTAA | 0.166
65 | GCTTGAAA | 0.0485
66 | AGTCGACT | 0.204
67 | TACGCCCA | 0.0751
68 | ATTAACAA | 0.382
69 | GTGGTCGA | -0.198
70 | AGGGTAAG | 0.0154
71 | AGCAGTGG | 0.0536
72 | GAATATCA | 0.259
73 | AATCTAGT | 0.214
74 | AAAGATCA | 0.173
75 | AAATTGTA | 0.22

Row | Sequence | PBM E-score
76 | ACAGCCCG | -0.175
77 | GTATATAA | 0.168
78 | ACAATCCG | 0.0606
79 | ATTTTTTG | 0.274
80 | ATGAACAT | 0.217
81 | GAATTATC | 0.305
82 | CTATTGAG | -0.0501
83 | AGATTAAG | 0.214
84 | CGTCCTCC | -0.314
85 | ACTAATAA | 0.276
86 | AGGCAGTG | -0.0313
87 | ACGAGGAC | -0.181
88 | ACAAATAG | 0.167
89 | AGAACCGC | 0.096
90 | ACTTAATC | 0.275
91 | TATTTAAA | 0.301
92 | GGGAATCA | 0.0407
93 | CTAAATTC | 0.204
94 | AGTCCTTA | -0.049
95 | GGCCACCC | -0.214
96 | TCACTACA | 0.243
97 | ACGGAAGA | 0.338
98 | AAATAACG | 0.232
99 | TGGGATAA | 0.123
100 | CCAAATTA | 0.269

Row | Sequence | PBM E-score
101 | AAGTTATT | 0.3
102 | CTCATTTA | 0.0742
103 | GTTATCCA | 0.0783
104 | TATCACCA | 0.0892
105 | AGATTTTA | 0.109
106 | AATGTTCA | 0.0556
107 | CGCGAAGC | 0.0254
108 | AGAATAAA | 0.312
109 | AGCTTGCC | -0.231
110 | ACACCGAT | -0.185
111 | GACACTAC | -0.0871
112 | ATATATCA | 0.0628
113 | CTAATAGA | 0.06
114 | AAAATTAC | 0.22
115 | GCTACGCC | -0.239
116 | AGTATTAG | 0.174
117 | CTAATCCC | -0.0661
118 | CCCTGCCC | -0.376
119 | AATTTATA | 0.257
120 | CCTTGAAA | 0.0714
121 | CTACAAAG | 0.0965
122 | GTGGAATA | 0.262
123 | CATTTACA | 0.197
124 | CGAATAAC | 0.07
125 | AAAGCTTC | -0.0172

Row | Sequence | PBM E-score
126 | TAATTAAA | 0.276
127 | GGAATAAA | 0.296
128 | AGAAAAAT | 0.269
129 | ACCAGGTA | -0.225
130 | AATTTCCT | 0.273
131 | ATTATTAG | 0.152
132 | GAGATTAA | 0.182
133 | GTATTCCA | -0.0248
134 | AATGATCC | 0.421
135 | CAGCTACA | 0.0259
136 | CCGGAATC | -0.0781
137 | AGATCAAA | 0.111
138 | GCTAGTAA | -0.014
139 | AATGAAAT | 0.282
140 | CAAATCCA | 0.0838
141 | GAAATTGC | 0.0471
142 | AGTATATA | 0.389
143 | ATTTTACA | 0.0461
144 | CTGGATAC | -0.107
145 | CCCGAGGC | -0.329
146 | GGGGCCAA | -0.123
147 | CAATTATG | 0.08
148 | CAGATCGC | -0.164
149 | CAGGGAAC | 0.0159
150 | GCGGATAA | 0.416

Row | Sequence | PBM E-score
151 | AAATATCG | 0.247
152 | CGGACAAG | -0.0192
153 | GTCGTTTA | 0.0819
154 | TCGGATAA | 0.335
155 | ACCACCGC | -0.197
156 | AGGAATTA | 0.223
157 | CGCAAGCC | 0.0476
158 | AGTAATTC | 0.318
159 | ATTAATGG | 0.289
160 | AAAAGAAA | 0.179
161 | AAGTTTAA | 0.139
162 | AGTATACA | 0.185
163 | AATTTCCG | 0.325
164 | ATATTTAC | 0.215
165 | TGGATCCA | -0.0233
166 | AATGCGAG | 0.291
167 | GACTAATC | 0.0103
168 | CATCCTGC | -0.163
169 | AGGAATAG | 0.134
170 | AGTCACCG | -0.104
171 | ACTATCAT | 0.242
172 | TAACCAAA | 0.186
